aSyn UTR act: Activators via SNCA 5'UTR binding, MLPCN; activity score, % (tested at 7.5 µM), hits read low; 300,000 compounds, 7.1% hits; alpha-synuclein 5'UTR reporter, activators screen; in the data active = activity score below about -60%
Of the large screens only hits and unclear results are named; the others gave an inactive call. These entries were drawn from the full list.

CCN(Cc1ccncc1)C(=O)c1cc(COc2ccc(OC)cc2Cl)on1	aSyn UTR act -111.0
CCS(=O)(=O)N1Cc2ccccc2CC1C(=O)Nc1cccc(C)c1 (stereo not given)	aSyn UTR act -102
CCN(CC)C(=O)c1ccc(-c2cccs2)s1	aSyn UTR act -73
Cc1cc2nc3c(nc2cc1C)CCCC3	aSyn UTR act -177.5
CCS(=O)(=O)N1Cc2ccccc2CC1C(=O)Nc1ccc(F)c(F)c1F (stereo not given)	aSyn UTR act -62
O=C(Nc1ccc2c(c1)OCCO2)c1cc(F)c(F)cc1Cl	aSyn UTR act -195
Nn1c(SCc2cccc(F)c2)nnc1-c1cccnc1	aSyn UTR act -70.8
Cc1cc2ncc(S(C)(=O)=O)c(N)n2n1	none
CCCCC1CCC(c2nc(-c3ccccn3)no2)CC1 (stereo not given)	none
O=C(O)c1ccc(N/N=C/c2cc3ccccc3nc2Cl)cc1	aSyn UTR act -143
O=C(Nc1ccncc1)c1ccc(-c2ccccc2)cc1	aSyn UTR act -127.1
CCN(CC)c1ccc(/C=N/n2nnnc2N)c(O)c1	aSyn UTR act -89
COc1ccc2nc(NC(=O)CSc3nc(SC)ns3)sc2c1	aSyn UTR act -110
CC1(C(=O)Nc2nc3ccccc3s2)CC1(Br)Br (stereo not given)	aSyn UTR act -117.9
Cc1c(NC(=O)c2ccccc2N)cccc1C(=O)O	aSyn UTR act -155.3
Cc1cc(/C=c2/sc3nc4ccccc4n3c2=O)c(C)n1-c1ccccn1	none
CC(C)Sc1ccc(C(=O)Nc2ccc(F)cc2F)cn1	aSyn UTR act -140
O=C(NNC1=Nc2ccccc2SC1)c1ccc(Cl)cc1	none
CCOc1ccc(N(CC(=O)NCc2ccc(OC)cc2)S(C)(=O)=O)cc1	aSyn UTR act -80.7
c1cncc(-c2noc(CC3CCCCC3)n2)c1	aSyn UTR act -87
O=C1C2C3C=CC(CO)(O3)C2C(=O)N1c1ccc(-c2ccccc2)cc1 (stereo not given)	aSyn UTR act -85
O=C(NNC(=S)Nc1ccccc1)Nc1ccccc1	aSyn UTR act -92.1
O=C(Nc1ccc(F)cc1)c1nsc(Cl)c1Cl	aSyn UTR act -177.7
Cc1ccc(NC(=S)Nc2cccc3ccccc23)cc1F	aSyn UTR act -86
COc1ccc(N(C(=O)c2cnccn2)C(C(=O)NCc2ccccc2)c2ccc(O)cc2)cc1 (stereo not given)	aSyn UTR act -76
CC(=O)Nc1cccc(C(=O)/C=C/c2cccs2)c1	aSyn UTR act -117
O=C(CNc1ccc(Br)cc1)c1ccc(Br)s1	aSyn UTR act -68
Cn1ncc([N+](=O)[O-])c1C(=O)Nc1ccc(C2CCCCC2)cc1	aSyn UTR act -136
Cc1ccc(NC(=O)C(=O)C2C(=O)Nc3ccccc32)cc1 (stereo not given)	aSyn UTR act -77
Cc1ccc2nc(-c3ccccn3)c(NC3CCCC3)n2c1	aSyn UTR act -165.4
N/C(=N\OC(=O)c1ccc(Cl)cc1Cl)c1ccccn1	none
CCN(CC)c1ccc2c(-c3ccc(S(=O)(=O)O)cc3S(=O)(=O)[O-])c3ccc(=[N+](CC)CC)cc-3oc2c1	none
CCN(CC)C(=O)CSc1nc2ccc(NC(=O)CSc3nccn3C)cc2s1	aSyn UTR act -65.5
Cc1ccc2c(C)nc(Nc3nc(CSc4nc5ccccc5[nH]4)cc(=O)[nH]3)nc2c1	none
C/C(=N\OCc1cccc(C(=O)O)c1)c1ccc(Cl)cc1	none
COc1ccc(-c2csc(NC(=O)c3ccc(S(C)(=O)=O)cc3)n2)cc1	aSyn UTR act -68
Cc1cc(-c2nc3ncccc3o2)ccc1NC(=S)NC(=O)c1ccco1	aSyn UTR act -67.0
c1ccc(-c2cc3n(c2)CCc2ccccc2-3)cc1	aSyn UTR act -135
COc1cccc(/C=N/NC(=O)c2cccc(N3CCCC3=O)c2)c1	aSyn UTR act -104.7
C/C(=N\NC(=O)c1cccc(C)c1O)c1ccc(NC(=O)Cc2ccccc2)cc1	aSyn UTR act -74
Cc1cccc(NC(=S)c2nc3ccccc3s2)c1	aSyn UTR act -100
CC(=O)Nc1cccc(C(=O)/C=C/c2ccc[nH]2)c1	aSyn UTR act -90
COc1cc(/C=C/C(=O)CC(=O)/C=C/c2ccc(O)c(OC)c2)ccc1O	aSyn UTR act -85
Cc1nc(NC(=O)c2oc3ccccc3c2C)sc1C(=O)N(C)C	aSyn UTR act -193
N/C(=N\N=C\c1ccc(O)c(O)c1)c1nonc1N	aSyn UTR act -129.6
COc1ccccc1OCC(=O)N/N=C1\CCc2ccccc21	aSyn UTR act -143
Cc1ccc(-c2csc(=S)[nH]2)cc1	aSyn UTR act -113.3
Cc1ccsc1/C=N/NC(=O)c1ccccn1	aSyn UTR act -151
O=C(N/N=C/c1cccs1)c1n[nH]c2c1CCC2	none
COc1cc2c(cc1OC)C(c1ccccc1)N(C(=O)CCl)CC2 (stereo not given)	aSyn UTR act -85.6
COc1cccc(NC(=O)c2csc3c2CCCC3)c1	aSyn UTR act -133.8
CS(=O)(=O)c1ccc2nc(NC(=O)c3cc4ccccc4o3)sc2c1	aSyn UTR act -167
Cc1cccc(C=Nc2ccc3c(c2)oc2ccccc23)c1O	aSyn UTR act -166.0
COc1ccc(O)c(C(=O)CC(=O)c2ccccc2C)c1	aSyn UTR act -100
COc1ccc2c(c1)CCc1c-2n[nH]c1C(=O)NCCC(C)C	aSyn UTR act -71.3
NC(=O)C1CCN(C(=O)CCSc2ccccc2)CC1	aSyn UTR act -103
COc1ccc2[nH]c(=O)c(CNc3ccccc3)cc2c1	aSyn UTR act -167
CC(C)(C)n1ncc2c(=O)n(CC(=O)NCc3ccccc3Cl)cnc21	aSyn UTR act -90
COCCSc1nnc(NC(=O)c2ccco2)s1	aSyn UTR act -81
O=c1[nH]c2ccccc2nc1CCc1ccccc1	aSyn UTR act -90
CC(=C/c1ccc(C(C)C)cc1)/C=N/NC(=O)c1ccncc1	aSyn UTR act -110
Nc1nc(NCc2cccs2)nn1-c1ccccc1	aSyn UTR act -67
Cc1cc(=O)n2[nH]c(-c3ccc(F)cc3)cc2n1	aSyn UTR act -64
CC1CC1C(=O)Nc1nc(-c2cccs2)c(-c2cccs2)s1 (stereo not given)	aSyn UTR act -71
COCCCn1c(SCC(=O)Nc2ccc(C(C)=O)cc2)nc2ccccc2c1=O	aSyn UTR act -84
CC(C)(C)n1ncc2c(=O)n(CC(=O)NCc3ccc(F)cc3)cnc21	aSyn UTR act -90
N=C1N(/N=C/c2ccccc2)C(=Nc2ccccc2)C(=S)N1c1ccccc1	aSyn UTR act -185.8
O=C(CSc1nnnn1-c1ccccc1)NC(=O)Nc1ccc2c(c1)OCCO2	aSyn UTR act -85.6
CC(C)Cc1nnc(NC(=O)c2ccc([N+](=O)[O-])cc2)s1	aSyn UTR act -95
CC(=O)c1ccc(NC(=O)c2noc3c2CCCCC3)cc1	aSyn UTR act -87
CCN(C)c1ccc(/C=N\n2nnnc2N)cc1	aSyn UTR act -115
CC(/C=N/Nc1nc2ccccc2[nH]1)=C\c1ccccc1	aSyn UTR act -70.0
CCN(CC)C(=O)c1cc(-c2ccccc2OC)on1	aSyn UTR act -125
CCOc1ccc(-n2c(C)cc(C(=O)CCl)c2C)cc1	none
CCC1CCCCN1C(=O)CSc1nnc(-c2cccs2)o1 (stereo not given)	aSyn UTR act -73.8
O=c1[nH]c(-c2ccccn2)cc2ccccc12	aSyn UTR act -118
COc1cc(/C=C/C(=O)c2cccc([N+](=O)[O-])c2)cc(OC)c1OC	aSyn UTR act -62
c1ccc(N2CCN(c3nc4cc5c(cc4s3)OCO5)CC2)cc1	aSyn UTR act -142
O=C(Nc1ncc(Cl)cn1)c1cccs1	aSyn UTR act -68.8
On1c(-c2ccccc2)nc2ccc(Cl)cc21	aSyn UTR act -149
Cc1cc(C(=O)COC(=O)c2cccn2C)c(C)n1Cc1ccco1	none
CC(=O)Nc1sc(N/N=C\c2cccc(Cl)c2)nc1-c1cccs1	aSyn UTR act -82
COc1ccc(O)c(/C=N/NC(=O)c2c(C)nnn2-c2nonc2N)c1	none

Screening data from PubChem.
